Results taken from the supplement of paper PMC7411054.
Counter-ions that a name gives are not always drawn.

Experiments:
Conditions in all cases: treatment time: 24 h
A549-ACTB-RAB5A [1] = experiment: lowest phenotypically active concentration; higher = less potent
Procedure, shortened: (§1)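 Cells from fifteen gene-edited reporter lines (A549, HepG2 and WPMY1) were treated for 24 h at 0.3, 1, 3 or 9 µM and imaged live, four wells per condition. Features were normalised per well to solvent control wells. A condition deviated if ≥3 of 4 wells passed the 95th percentile of control Euclidean distances and was reproducible if its median replicate Pearson correlation beat the 95th percentile of non-replicates; phenotypic activity needed both.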

A549-CANX-COX4 [2] = experiment: as above
Procedure, shortened: as §1

A549-GM130-SQSTM1 [3] = experiment: as above
Procedure, shortened: as §1

A549-TP53BP1-CLTA [4] = experiment: as above
Procedure, shortened: as §1

A549-TUBA1B-RELA [5] = experiment: as above
Procedure, shortened: as §1

A549-ACTB-RAB5A [6] = experiment: phenotypically active (imaging signature differs from DMSO and reproducible) at any of 0.3-9 uM (binary (1 = active, 0 = inactive)); higher = active
Procedure, shortened: as §1

A549-CANX-COX4 [7] = experiment: as above
Procedure, shortened: as §1

A549-GM130-SQSTM1 [8] = experiment: as above
Procedure, shortened: as §1

A549-TP53BP1-CLTA [9] = experiment: as above
Procedure, shortened: as §1

A549-TUBA1B-RELA [10] = experiment: as above
Procedure, shortened: as §1

HepG2-ACTB-RAB5A = experiment: as above
Procedure, shortened: as §1

HepG2-CANX-COX4 = experiment: as above
Procedure, shortened: as §1

HepG2-GM130-SQSTM1 = experiment: as above
Procedure, shortened: as §1

HepG2-TP53BP1-CLTA = experiment: as above
Procedure, shortened: as §1

HepG2-TUBA1B-RELA = experiment: as above
Procedure, shortened: as §1

WPMY1-ACTB-RAB5A = experiment: as above
Procedure, shortened: as §1

WPMY1-CANX-COX4 = experiment: as above
Procedure, shortened: as §1

WPMY1-GM130-SQSTM1 = experiment: as above
Procedure, shortened: as §1

WPMY1-TP53BP1-CLTA = experiment: as above
Procedure, shortened: as §1

WPMY1-TUBA1B-RELA = experiment: as above
Procedure, shortened: as §1

Row | SMILES | lowest phenotypically active concentration (A549-ACTB-RAB5A [1]) [µM] | lowest phenotypically active concentration (A549-CANX-COX4 [2]) [µM] | lowest phenotypically active concentration (A549-GM130-SQSTM1 [3]) [µM] | lowest phenotypically active concentration (A549-TP53BP1-CLTA [4]) [µM] | lowest phenotypically active concentration (A549-TUBA1B-RELA [5]) [µM] | phenotypically active (A549-ACTB-RAB5A [6]) | phenotypically active (A549-CANX-COX4 [7]) | phenotypically active (A549-GM130-SQSTM1 [8]) | phenotypically active (A549-TP53BP1-CLTA [9]) | phenotypically active (A549-TUBA1B-RELA [10]) | phenotypically active (HepG2-ACTB-RAB5A) | phenotypically active (HepG2-CANX-COX4) | phenotypically active (HepG2-GM130-SQSTM1) | phenotypically active (HepG2-TP53BP1-CLTA) | phenotypically active (HepG2-TUBA1B-RELA) | phenotypically active (WPMY1-ACTB-RAB5A) | phenotypically active (WPMY1-CANX-COX4) | phenotypically active (WPMY1-GM130-SQSTM1) | phenotypically active (WPMY1-TP53BP1-CLTA) | phenotypically active (WPMY1-TUBA1B-RELA)
1 | COc1cc2c(cc1-c1c(C)noc1C)ncc1[nH]c(=O)n([C@H](C)c3ccccn3)c12 [I-BET 151 dihydrochloride] | 1 | 3 | 1 | 3 | 1 | 1 (active) | 1 (active) | 1 (active) | 1 (active) | 1 (active) | 1 (active) | 1 (active) | 1 (active) | 1 (active) | 1 (active) | 1 (active) | 1 (active) | 1 (active) | 1 (active) | 1 (active)
2 | CC(=O)O[C@H]1C(=O)[C@@]2(C)[C@H]([C@H](OC(=O)c3ccccc3)[C@]3(O)C[C@H](OC(=O)[C@H](O)[C@@H](NC(=O)c4ccccc4)c4ccccc4)C(C)=C1C3(C)C)[C@]1(OC(C)=O)CO[C@@H]1C[C@@H]2O [paclitaxel] | ≤ 0.3 | ≤ 0.3 | ≤ 0.3 | ≤ 0.3 | ≤ 0.3 | 1 (active) | 1 (active) | 1 (active) | 1 (active) | 1 (active) | 1 (active) | 1 (active) | 1 (active) | 1 (active) | 1 (active) | 1 (active) | 1 (active) | 1 (active) | 1 (active) | 1 (active)
3 | Cc1n[nH]c2ccc(-c3cncc(OC[C@@H](N)Cc4ccccc4)c3)cc12 | ≤ 0.3 | ≤ 0.3 | ≤ 0.3 | ≤ 0.3 | ≤ 0.3 | 1 (active) | 1 (active) | 1 (active) | 1 (active) | 1 (active) | 1 (active) | 1 (active) | 1 (active) | 1 (active) | 1 (active) | 1 (active) | 1 (active) | 1 (active) | 1 (active) | 1 (active)
4 | C[C@@H]1COCCN1c1cc(C2(S(C)(=O)=O)CC2)nc(-c2cccc3[nH]ccc23)n1 | ≤ 0.3 | 1 | ≤ 0.3 | ≤ 0.3 | 1 | 1 (active) | 1 (active) | 1 (active) | 1 (active) | 1 (active) | 1 (active) | 1 (active) | 1 (active) | 1 (active) | 1 (active) | 1 (active) | 1 (active) | 1 (active) | 1 (active) | 1 (active)
5 | O=C(CCCCCCC(=O)Nc1cccnc1)NO [Pyroxamide] | 3 | 3 | 3 | 9 | 9 | 1 (active) | 1 (active) | 1 (active) | 1 (active) | 1 (active) | 1 (active) | 1 (active) | 1 (active) | 1 (active) | 1 (active) | 1 (active) | 1 (active) | 1 (active) | 1 (active) | 1 (active)
